From PubChem
JMJD2A Tudor inh: qHTS Assay for Inhibitors of JMJD2A-Tudor Domain; AlphaScreen JMJD2A-Tudor / H3K4me3 peptide binding; Potency, µM (titrated, usually from 114 µM), without a hit: top-dose activity change, negative = inhibition, most hits filed as inhibitors; Lysine-specific demethylase 4A (Homo sapiens), O75164; actives 4.4% (n = 390,000); further: on the % scale 0 is the no-effect control and ±100 the full control effect; nearly all actives have a fitted effect of over 50% in size
Target sequence (O75164 whole entry, looked up, the tested form may be a part): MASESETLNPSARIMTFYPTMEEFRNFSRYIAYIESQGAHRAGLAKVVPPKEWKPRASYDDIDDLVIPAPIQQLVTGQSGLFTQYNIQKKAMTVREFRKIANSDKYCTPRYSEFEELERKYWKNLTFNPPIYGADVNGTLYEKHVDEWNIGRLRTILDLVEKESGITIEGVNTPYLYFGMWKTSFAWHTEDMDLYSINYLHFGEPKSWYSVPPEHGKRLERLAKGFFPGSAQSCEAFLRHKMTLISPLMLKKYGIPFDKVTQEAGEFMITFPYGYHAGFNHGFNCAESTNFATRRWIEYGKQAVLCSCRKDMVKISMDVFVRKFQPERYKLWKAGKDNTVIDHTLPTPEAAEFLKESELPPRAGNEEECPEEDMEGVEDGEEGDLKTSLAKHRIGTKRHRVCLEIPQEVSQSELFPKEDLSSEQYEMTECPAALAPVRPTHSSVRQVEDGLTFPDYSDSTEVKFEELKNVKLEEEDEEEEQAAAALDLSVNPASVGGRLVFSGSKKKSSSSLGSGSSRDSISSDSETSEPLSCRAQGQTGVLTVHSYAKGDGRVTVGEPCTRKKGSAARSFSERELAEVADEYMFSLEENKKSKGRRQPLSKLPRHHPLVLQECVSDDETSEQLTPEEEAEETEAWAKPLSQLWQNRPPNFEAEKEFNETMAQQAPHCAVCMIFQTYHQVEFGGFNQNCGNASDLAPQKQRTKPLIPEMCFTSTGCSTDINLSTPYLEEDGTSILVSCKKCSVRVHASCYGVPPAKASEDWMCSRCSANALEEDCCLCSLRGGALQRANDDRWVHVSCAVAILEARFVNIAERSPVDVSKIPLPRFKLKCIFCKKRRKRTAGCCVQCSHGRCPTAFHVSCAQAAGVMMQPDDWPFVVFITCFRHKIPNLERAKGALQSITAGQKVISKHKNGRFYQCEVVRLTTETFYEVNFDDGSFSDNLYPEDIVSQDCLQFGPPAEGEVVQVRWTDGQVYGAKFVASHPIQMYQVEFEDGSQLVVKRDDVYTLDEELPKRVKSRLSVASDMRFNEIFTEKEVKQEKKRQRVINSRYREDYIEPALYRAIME
G9a inh: qHTS Assay for Inhibitors of Histone Lysine Methyltransferase G9a; G9a H3K9 monomethylation, AlphaScreen, 2 h; Potency, µM (titrated, usually from 102 µM), for the others: top-dose activity, negative = inhibition, usual class: inhibitors; actives 8.8% (n = 350,000); AID 504332, 2011; further: on the % scale 0 is the no-effect control and ±100 the full control effect; nearly all actives have a fitted effect of over 75% in size
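Using a bead-based AlphaScreen, monomethylated H3K9 product from 2 h room-temperature reactions (G9a 20 nM, peptide 500 nM, SAM 20 uM) was detected with 0.5 ug/mL rabbit anti-H3K9me1 antibody.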
Sfp inh: qHTS Assay for Inhibitors of Bacillus subtilis Sfp phosphopantetheinyl transferase (PPTase) | 4'-phosphopantetheinyl transferase ffp (Bacillus subtilis), Q9F4F7 | Biochemical Sfp PPTase activity, qHTS | Potency, µM, without a hit: largest response in the series, negative = inhibition, hits mostly inhibitors | actives 3.5% (n = 310,000) | AID 1490, 2009;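 further: the enzyme is Sfp with the accession as filed and its product quenches rhodamine fluorescence; 0% = enzyme reaction without inhibitor and -100% = no enzyme wells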
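Buffer: 50 mM Hepes-Na pH 7.6, 10 mM MgCl2, 0.01% Nonidet P-40, 0.01% BSA. Enzyme 15 nM, pre-exposed to compound 15 min; substrates then added and fluorescence change tracked over 30 min.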
BAZ2B block: qHTS Assay for Inhibitors of BAZ2B; Bromodomain adjacent to zinc finger domain protein 2B (Homo sapiens), Q9UIF8; AlphaScreen BAZ2B-H3K14Ac peptide displacement; Potency, µM (titrated, usually from 114 µM), without a hit: at the top dose activity change, negative = inhibition, most hits filed as inhibitors; actives 4.4% (n = 360,000); AID 504333, 2011; further: on the % scale 0 is the no-effect control and ±100 the full control effect; nearly all actives have a fitted effect of over 60% in size
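Inhibition is scored as reduced AlphaScreen emission. The BAZ2B/b-H3(5-23)K14Ac complex (50 nM each) in PBS pH 7.4, 0.01% Tween-20 meets compound (up to 110 uM) for 30 min at RT before bead addition.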
HP1b binding inh: HTS for Inhibitors of HP1-beta Chromodomain Interactions with Methylated Histone Tails | AlphaScreen HP1-beta / biotin-H3K9me3 peptide binding | Potency, µM (series often up to 114 µM), without a hit: at the top dose activity change, negative = inhibition, hits mostly inhibitors | actives 0.56% (n = 390,000) | AID 540317, 2011; further: nearly all actives have a fitted effect of over 70% in size
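Compound inhibition of the preformed complex between 50 nM HP1-beta and 50 nM biotinylated H3K9me3 peptide was read by AlphaScreen. Buffer was PBS pH 7.4 with 0.01% Tween-20. Incubations ran 30 min at room temperature, with 10 ug/mL donor/acceptor beads.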
L3MBTL1 inh: qHTS Assay for the Inhibitors of L3MBTL1; Lethal(3)malignant brain tumor-like protein 1 (Homo sapiens), Q9Y468; AlphaScreen L3MBTL1–H3K9me1 peptide binding; Potency, µM (top dose mostly 57.1 µM), inactives show at the highest dose activity, negative = inhibition, actives largely listed as inhibitors; actives 0.66% (n = 230,000); AID 485360, 2010; further: on the % scale 0 is the no-effect control and ±100 the full control effect; nearly all actives have a fitted effect of over 60% in size
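AlphaScreen assay: L3MBTL1 (50 nM final) was preincubated 30 min at room temperature with biotinylated H3(1-15)K9me1 peptide (75 nM final), then 30 min with library compounds; streptavidin donor and nickel chelate acceptor beads (10 ug/mL final) added, 30 min dark.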
The depositor's hits bear a star; ? = inconclusive; nt = no result shown; [ ] = remark or other dose. Most compounds without a hit are left out; they make up all but 12% or so of the library. The call rests on the fitted dose curve; in most records, active means well fitted curve in the direction sought with a large enough effect; inconclusive means small, poorly fitted or top-dose-only effect, or another doubt; inactive means no such curve, though single readings can be large; an effect the other way counts as inactive or inconclusive. Potency means the concentration at half of the fitted maximal effect.

SMILES	JMJD2A Tudor inh	G9a inh	Sfp inh	BAZ2B block	HP1b binding inh	L3MBTL1 inh
O=C(O)c1ccccc1N/N=C/c1c(Sc2nnnn2-c2ccccc2)nc2ccccn2c1=O	?	40µM*	6%	45µM*	-25%	-4%
CSc1nc2c([nH]1)c(=S)n(C)c(=O)n2C	-3%	nt	nt	nt	30%[57 µM]	nt
CCN(CC)CCNc1ncnc2c1sc1nc(N3CCOCC3)c3c(c12)CCCC3	?	35µM*	4%	-32%	-16%	-26%
C=CC(=O)O	nt	?	16%	nt	nt	nt
CC1CCCC(NC(=O)NC(=O)COC(=O)C2=NN(c3ccccc3)C(=O)CC2)C1C (centres undefined)	5%	10µM*	nt	3%	40%	3%
CC(=O)NC(=O)COC(=O)c1ccc2ncsc2c1	-15%	56µM*	0%	8%	38%	nt
CSc1ccc(CN(C)CCc2ccccn2)cc1	25µM*	nt	50µM*	32µM*	?	2%
O=C(CCC(=O)c1ccc(Cl)s1)Nc1ncccc1O	56µM*	?	nt	56µM*	3%	-16%
COC(=O)[C@@]12CCCN1[C@H](c1ccc(-c3ccc(F)cc3)cc1)[C@H]1C(=O)N(C)C(=O)[C@H]12	-28%	-3%[2.33 µM]	nt	71µM*	33%	18%
O=C(Cn1ccc2cc(S(=O)(=O)N3CCCCCC3)ccc21)NCc1cccc(Cl)c1	-24%	-28%[59 µM]	nt	0%	27%	nt
CCOC(=O)c1c(NC(=O)c2ccc(Br)o2)sc(C)c1CC	77%	216%	?	90%	184%	38%
COC1=C(c2ccccc2)C(=O)c2ccccc2C1=O	?	20µM*	3%	45µM*	?	-22%
O=c1oc2ccccc2c(N2CCN(c3ccccc3F)CC2)c1CN1CCCC1	-25%	-26%[59 µM]	nt	-18%	13%	nt
CCOC(=O)C(Sc1nn(C)c(=S)s1)C(C)=O (centres undefined)	-11%	18µM*	50µM*	-35%	43%	nt
CCn1c(-c2ccc(OC)c(OC)c2)n[nH]c1=S	3.5µM*	2µM*	?	0%	-3%	nt
COc1cccc(CN2CCC(C(=O)Nc3ccc(Oc4cccnc4)cc3)CC2)c1	-16%	13%	12%	-23%	19%	nt
Nc1nc2sc3c(c2cc1C(=O)NCC(=O)O)CCCC3	-12%	?	-13%	-14%	35%	nt
Cc1ccccc1Cn1nnc2c(=O)[nH]c(C3CCN(C(=O)c4ccccc4Cl)CC3)nc21	-6%	9%[59 µM]	nt	-3%	24%	nt
COc1ccc(S(=O)(=O)Nc2nc3c(s2)C(=O)CC(C)(C)C3)cc1	-6%	-30%[59 µM]	16%	22%	15%	nt
Cc1cccc(NC(=O)CC(=O)Nc2cccc(C)c2)c1	-2%	18%	4%	2%	25%	nt
Cc1ccc(Cl)cc1NC(=O)Cn1c(=O)oc2cc(S(=O)(=O)N3CCCCCC3)ccc21	-19%	-38%[59 µM]	nt	0%	19%	nt
Cc1ccc(C)c(N2CCN(S(=O)(=O)c3c(C(=O)N4CCC(C)CC4)c(C)n(C)c3C)CC2)c1	?	10%[12.7 µM]	nt	50µM*	-10%	nt
CC(=O)C1=C(O)C(=O)N(CCO)C1c1ccccc1 (centres undefined)	-17%	?	18%	?	17%	7%
COc1ccc(-c2c(C)c3ccc(O)cc3oc2=O)cc1OC	14%	20%	-22%	-15%	47%	nt
CCOc1cccc2sc(N(CCCN(C)C)C(=O)c3ccc(S(=O)(=O)N(C)Cc4ccccc4)cc3)nc12	-19%	?	56µM*	-21%	4%	nt
SMILES	JMJD2A Tudor inh	G9a inh	Sfp inh	BAZ2B block	HP1b binding inh	L3MBTL1 inh
CC(C)c1ccc(C2CC(=O)N3CN(C)CSC3=C2C#N)cc1 (centres undefined)	?	1.6µM*	4.5µM*	-33%	?	nt
Cc1ccc(O)c(C(=O)/C=C/c2ccc3c(c2)OCCO3)c1	28µM*	25µM*	-27%	28µM*	?	nt
C=CCOc1cccc(C2/C(=C(/O)c3ccc4c(c3)CC(C)O4)C(=O)C(=O)N2CCN2CCOCC2)c1 (centres undefined)	-12%	50µM*	6%	-22%[57.1 µM]	11%	nt
Cc1occc1-c1nnc(SCc2cc(=O)n3cc(Br)ccc3n2)n1C	?	-25%[59 µM]	-20%	56µM*	14%	-7%
Cc1cccc(C(=O)N2CCc3cc(-c4csc(NC(=O)CN5CCCC5)n4)ccc32)c1	?	?	-17%	?	-13%	nt
CCN(CC)S(=O)(=O)c1ccc2c(c1)nc(SCC(=O)N1CCCCCC1)n2-c1ccc(OC)cc1	-11%	-6%[59 µM]	6%	-2%	6%	nt
Cc1ccc2cc(NC(=O)c3ccc(C(C)(C)C)cc3)ccc2n1	-24%	17%	79µM*	-18%	25%	nt
Cc1ccc2oc(-c3ccc(C)c(NC(=O)C(C)(C)Oc4ccc(Cl)cc4)c3)nc2c1	-13%	-1%[59 µM]	nt	-8%	18%	nt
Cc1ccc(-n2cc(C(=O)OCc3ccc(Cl)cc3)c3ccccc3c2=O)cc1	-3%	18%[59 µM]	nt	1%	20%[57 µM]	nt
COc1ccc(S(=O)(=O)NCC(=O)Nc2ccc3c(c2)OCCO3)cc1OC	-11%	50µM*	1%	17%	37%	nt
Cc1cccc(-n2nc3c(c2NC(=O)c2ccco2)CSC3)c1C	50µM*	40µM*	40µM*	-6%	-26%	-12%
Cc1cc(C(=O)COC(=O)Cc2ccc(Br)cc2)c(C)n1C	-30%	?	nt	50µM*	2%	0%
CCn1c(SCC(=O)NCCc2ccccc2)nnc1-c1ccco1	7%	40µM*	?	-3%	31%	2%
Cc1ccc[n+](CC(=O)c2ccc(NC(=O)c3ccccc3)cc2)c1	-8%	-6%	19%	-4%	38%	8%
Fc1ccccc1-c1nc2ccccc2[nH]1	-8%	4%[0.501 µM]	-21%	3%	17%	55%
